# Results reported in PubChem BioAssay (EPA / NIEHS).
# Values joined by “and” are separate entries in the source; they are usually repeats but may differ in a detail not shown here. Equal entries are not always repeated. A structure can be active in one record and inactive in another. Active and inactive are the calls of the source. Rule for the calls: active = hit-call score of the fitted dose curve at least 0.9, where 1 is the maximum; inactive = score below 0.9.
# Test: ATG_AP_1_CIS: Attagene CIS-FACTORIAL HepG2 Assay for human Activator Protein 1 (AP-1) (AID 2282931)
# Conditions: HepG2 Attagene cis-factorial AP-1 reporter mRNA; actives raise or lower the signal
# Description: ATG_CIS is a cell-based, multiplexed-readout assay that uses HepG2, a human liver cell line, with measurements taken at 24 hours after chemical dosing in a 24-well plate.ATG_AP_1_CIS is one of 52 assay component(s) measured or calculated from the ATG_CIS assay. It is designed to make measurements of mRNA induction, a form of inducible reporter, as detected with fluorescence intensity signals by Reverse transcription polymerase chain reaction (RT-PCR) and Capillary electrophoresis technology.Data from the assay component ATG_AP_1_CIS was analyzed into 1 assay endpoint. This assay endpoint, ATG_AP_1_CIS, was analyzed with bidirectional fitting relative to DMSO as the negative control and baseline of activity. Using a type of inducible reporter, measures of mRNA for gain or loss-of-signal activity can be used to understand the reporter gene at the transcription factor-level as they relate to the gene FOS and JUN. Furthermore, this assay endpoint can be referred to as a primary readout, because this assay has produced multiple assay endpoints where this one serves a reporter gene function. To generalize the intended target to other relatable targets, this assay endpoint is annotated to the dna binding intended target family, where the subfamily is basic leucine zipper.
# Human liver HepG2 cells are transiently transfected with multiple reporter transcription units (MRTUs) in 6-well plates using FuGene 6 reagent (Roche; 3 ml FuGene/1 mg DNA). The MRTU constructs are regulated by a cis-regulating element (promoter). […] A major difference between the CIS and TRANS system is that in CIS activities of endogenous TFs are measured, whereas the TRANS assay evaluates changes in activities of exogenous, chimeric NR-Gal4 proteins. […] At the end of 24 hour incubation, total RNA was isolated using TriZol reagent (Invitrogen). The isolated RNA is then reverse-transcribed using oligo(dT) primer and Mo-MLV reverse transcriptase (Invitrogen) with DNAse I (Ambion) treatment for 30 min. The one-tenth of the produced cDNA was amplified by PCR using Taq DNA polymerase (Invitrogen) and two reporter sequence-specific primers. The PCR products were fluorescently labeled by primer extension with 6-arboxyfluorescein (6-FAM) 5'-labeled reporter sequence-specific primer (2 min at 95 C, 20 s at 68 C and 10 min at 72 C) and these products were digested with 5U of HpaI (New England Biolabs) for 2h at 37 C. The fragments were purified using Qiaquick PCR columns (Qiagen), analyzed on an ABI 3130xL genetic analyzer (Applied Biosystems) with peak positions identified by using a set of X-rhodamine (ROX)-labeled MapMarker1000 molecular weight standards (BioVentures). The raw capillary electrophoresis data was processed using Attagraph software (Attagene).
Compound,outcome,AC50
CCCCCCCCCCCCCCCCCC(=O)OCCCCCCCCCCCCCC(C)C,inactive,
O=C(O)c1ccc(C(=O)O)c(C(=O)O)c1,inactive,
COC(=O)C(C)Oc1ccc(Oc2ncc(C(F)(F)F)cc2Cl)cc1 (stereo not given),inactive,
CCCCOC(=O)C(C)OC(=O)CCC (stereo not given),inactive,
CC1(C)CC(=O)CC(C)(C)N1,inactive,
NNC(=O)OCc1ccccc1,inactive,
CC(=O)CC(C)(C)C1CCCCC1,inactive,
CCCCCCCCCCOC(=O)c1ccccc1C(=O)OCCCCCCCC,inactive,
CCCCCCCCCC(=O)OCC,inactive,
CCCCCC#CC(=O)OC,inactive,
COc1ccccc1NC(=O)CC(C)=O,inactive,
CC(=O)CC(=O)N(C)C,inactive,
OCC=Cc1ccccc1,inactive,
COc1ccc(C(C)=O)cc1,inactive,
CC(O)CN (stereo not given),inactive,
CCC(CC)CO,inactive,
S=c1[nH][nH]c(=S)s1,inactive,
CCCCCCC(O)CCOC(C)=O (stereo not given),inactive,
CC(C)(C)c1cccc(O)c1,inactive,

Compound,outcome,AC50
CNC(=C[N+](=O)[O-])NCCSCc1ccc(CN(C)C)o1,inactive,
C=C(C)C(=O)OCCC(C)OC(=O)C(=C)C (stereo not given),inactive,
O=C(c1ccc(OCCN2CCCCC2)cc1)c1c(-c2ccc(O)cc2)sc2cc(O)ccc12,inactive,17.5 µM (active) and 16.9 µM (active) and 13.1 µM (active)
C#C[C@]1(O)CC[C@H]2[C@@H]3CCc4cc(O)ccc4[C@H]3CC[C@@]21C,inactive,47.3 µM (active)
C=CC(C)CCCC(C)(C)O (stereo not given),inactive,
CCCCC(CC)COCCO (stereo not given),inactive,
CC(C)(O)C(=O)c1ccc(OCCO)cc1,inactive,
O=C(O)c1ccccc1O,inactive,
CCC(=O)OC(C)(C)C1CC=C(C)CC1 (stereo not given),inactive,
CCc1cccc(O)c1,inactive,
CCOC(=O)C(=O)OCC,inactive,
C=C1CC[C@H]2O[C@]2(C)CC[C@@H]2[C@@H]1CC2(C)C,inactive,
CC1COC(=O)O1 (stereo not given),inactive,
OC[C@H]1O[C@@H](O[C@H]2[C@H](O)[C@@H](O)[C@H](O)O[C@@H]2CO)[C@H](O)[C@@H](O)[C@H]1O,inactive,
CC(=O)CCC(=O)O,inactive,
C=CCOC(=O)/C=C\C(=O)OCC=C,inactive,
C=C/C(C)=C/C/C=C(\C)CCC=C(C)C,,125 µM (active)
O=C1CCC(=O)N1,inactive,
C=COCC1CCC(COC=C)CC1 (stereo not given),inactive,
